# KLK7 zymogen act – proKLK7 zymogen activators, primary screen, biochemical, fluorescence intensity; actives 0.9% (n = 370,000); activation, % at 7 µM; purified proKLK7, EDANS-DABCYL substrate fluorescence; 100% is mature enzyme control, 0% vehicle; Kallikrein-7 (Homo sapiens), P49862;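 active = activation above the mean of all tested compounds plus 3 SD, computed per campaign excluding outliers beyond control limits, cut at about 13% in these data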
# FAS-TE inh – FAS thioesterase domain inhibitors, primary screen, biochemical, fluorescence intensity, uHTS; Fatty acid synthase (Homo sapiens), P49327; recombinant FAS-TE, OMFH fluorogenic substrate, fluorescence endpoint; inhibition, % at 15 µM; actives 0.67% (n = 360,000); AID 602261, 2012;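 active = compounds whose normalised, plate-corrected inhibition of enzyme fluorescence in the single-dose primary screen is 50% or more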;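 note: 0% = DMSO with enzyme and 100% = substrate without enzyme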
# SMARCA2 act – SMARCA2 (BRM) function activators, primary screen, cell-based, luminescence, high throughput; MG213 cells, MMTV-luciferase reporter, dexamethasone, overnight; activation, % at 9.1 µM; actives 1% (n = 370,000); AID 652017, 2013; in the data active = activation above about 7.8%;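 note: 0% = vehicle wells and 100% = reference activator wells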
# FXN GAA850 act – FXN promoter activators, primary screen, cell-based, luciferase luminescence, HEK293 lucGAA850; HEK293 lucGAA850 FXN promoter luciferase reporter, 24 h; percent of 10 µM SAHA response; activation, % at 6 µM; actives 0.56% (n = 360,000); AID 540364, 2011;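 active = activation above the average of all compounds screened plus 3 SD, cutoff fixed separately per campaign, cut at about 7.5% in these data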;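 note: 0% = DMSO wells and 100% = 10 µM SAHA wells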
# SMARCA2 conf – SMARCA2 (BRM) function activators, confirmation, cell-based, luminescence, triplicate; actives 30% (n = 3,500); activation, % at 9.1 µM; MG213 cells, MMTV-luciferase with dexamethasone, overnight; MG213 cells expressing E1A, Rb sequestered; DMSO wells 0%, reference activator 100%; AID 652260, 2013; shares compounds with SMARCA2 act;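 active = activation above its plate's cutoff, the mean activation of tested wells plus 3 SD, cut at about 7.9% in these data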
# VP16 Luc act – GAL4-VP16 luciferase reporter activation, counter-screen for SMARCA2 (BRM) activator project, cell-based, pG5luc, luminescence, high throughput; shares compounds with SMARCA2 act; HEK293 GAL4-VP16 pG5luc reporter; scaled: DMSO wells 0%, SAHA wells 100%; activation, % at 9.1 µM; actives 41% (n = 3,500); AID 686939, 2013;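 active = activation above the solvent-only control well mean plus 3 SD, averaged across control plates, cut at about 5.2% in these data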
# * hit, by the source's call; . = no result shown. Only some compounds are listed: those with a hit (about 2.9% of all), similar ones and a draw of the others.
SMILES,KLK7 zymogen act,FAS-TE inh,SMARCA2 act,FXN GAA850 act,SMARCA2 conf,VP16 Luc act
O=C(CC(Sc1ccc(Br)cc1)C(=O)O)c1ccc(F)cc1 (stereo unspecified),0,-9,8.6*,1,-1,1
CCC(=O)Nc1cc(Cl)ccc1C(=O)O,0,-6,9.4*,-1,-3,2
CCCCNS(=O)(=O)CC1NCc2ccccc21 (stereo unspecified),0,.,0,.,.,.
CC1CCN(C(=O)COC(=O)CNC(=O)C23CC4CC(CC(C4)C2)C3)CC1,0,-5,0,-1,.,.
COc1ccc(C2/C(=C(/O)c3ccccc3)C(=O)C(=O)N2c2ccccn2)cc1 (stereo unspecified),2,-1,10*,2,4,1
COc1ccccc1C(=O)OCCc1ccccc1,0,-1,11*,5,7,6.5*
CN(C)CCNC(=O)c1ccc(COc2ccc(Cl)cc2Cl)cc1,0,-6,8.0*,1,10*,1
Cc1ccc(NCCN(C)C)c2c(=O)c3cc(O)ccc3sc12,-1,-2,3,-4,.,.
COc1cc(/C=N/N=C2/C(=O)Nc3ccccc32)ccc1O,-1,-12,-1,3,.,.
CN1CCN(c2ccccc2NC(=O)c2ccc(-c3ccccc3[N+](=O)[O-])o2)CC1,0,3,3,3,.,.
COc1ccc(OCCN2CCC(C(=O)NC(c3ccc(F)cc3)c3ccc4ccccc4n3)CC2)cc1 (stereo unspecified),2,4,9.6*,-1,-4,-1
Fc1ccc(-c2cnc(-c3cccs3)o2)cc1,-9,12,9.2*,6,10*,5.4*
CN(C)c1ccc(CNn2cnnc2SCc2ccccc2F)cc1,-1,0,10*,3,2,3
COC(=O)c1ccc(NC(=O)CSc2nc(=O)cc(N)n2-c2ccccc2)cc1,0,-6,1,1,.,.
COc1ccc(NC(=O)C2CCCN(S(=O)(=O)c3ccc4[nH]c(=O)ccc4c3)C2)cc1OC (stereo unspecified),0,-4,15*,0,-5,1
CCN(CC(=O)Nc1ccccc1C(F)(F)F)C(=O)COc1cccc2c1OC(C)(C)C2,-1,-4,-3,1,.,.
COCc1cc(N2CCNC[C@@H]2C)ccc1N1CCS(=O)(=O)CC1,0,.,-2,.,.,.
Cn1nnnc1SCC(=O)Nc1c(Cl)cccc1Cl,0,-8,-1,1,.,.
CC(C)=CCc1c(O)ccc2c1OC(c1ccc(O)c(O)c1)CC2=O (stereo unspecified),-4,-2,-4,3,.,.
O=C(/C=C/c1ccco1)Nc1cccnc1Cl,1,-2,9.3*,7,6,6.8*
O=C(CSc1nnc(-c2cccnc2)o1)Nc1nccs1,0,-8,9.1*,2,5,2
CCCC(C)C(=O)Nc1cc([N+](=O)[O-])ccc1F (stereo unspecified),0,31,-4,3,.,.
COc1ccc(/C=C/c2nc(S(=O)(=O)c3ccccc3)c(N(C)C)o2)cc1,0,18,9.6*,2,-5,-2
Cc1ccc2nc(-c3sc4nc(C)ccc4c3N)[nH]c2c1,-4,4,5,2,.,.
COc1cc(OC)c2ccc(=O)oc2c1C(CCN1CCCCC1)c1ccc(N(C)C)cc1 (stereo unspecified),3,8,1,-1,.,.
SMILES,KLK7 zymogen act,FAS-TE inh,SMARCA2 act,FXN GAA850 act,SMARCA2 conf,VP16 Luc act
COc1ccc(NC(=O)O/N=C/c2ccccc2Cl)cc1,0,18,10*,4,4,3
CCOc1ccc(CC(=O)N/N=C/c2cccnc2)cc1,0,-4,1,-1,.,.
O=C1NC[C@H](CCCCN2C[C@H](Cc3ccc(O)cc3)N(CCc3ccc(O)cc3)C(=O)C2=O)N(CC2CCCCC2)C1=O,0,-3,8.5*,.,0,2
Cc1ccccc1C(=O)OCCN1CCOCC1,1,-7,8.3*,0,1,1
COc1ccc(/C=C/C(=O)OCC(=O)NC2CCCCCCC2)cc1,0,16,-2,0,.,.
COc1cccc(-c2nn3c(-c4cccc(C)c4)nnc3s2)c1,0,24,11*,4,5,5
Cc1ccc2c(c1)sc1nc(=O)n(-c3ccccc3)c(=O)n12,-1,-8,12*,5,8.4*,12*
CN(C)c1cccc(CNC(=O)c2csc([C@@H]3O[C@H](CO)[C@@H](O)[C@H]3O)n2)c1,0,-9,8.3*,-1,-4,0
Cc1cc(C)nc(NC(=O)/C=C/c2ccc3c(c2)OCO3)c1,-6,-2,11*,3,9.9*,8.4*
O=[N+]([O-])c1cccnc1NCCc1c[nH]c2ccccc12,0,0,8.8*,2,13*,8.4*
Nc1nc2ccc(C(=O)Nc3ccc(N4CCOCC4)cc3)cc2s1,0,-5,2,4,.,.
O=C(Nc1cccc(Cl)c1)Nc1cccc(C(=O)O)c1,0,-5,14*,3,7.9*,4
COc1cccc(CC(=O)Nc2ccc(S(=O)(=O)Nc3nccs3)cc2)c1,0,-5,8.4*,0,-2,2
COC(=O)Nc1nnc(-c2ccccc2OC)s1,-13,-4,7,7,.,.
CCOc1cc2c(cc1O)CCC1C2CCC2(C)C(O)CCC12 (stereo unspecified),0,-3,0,-1,.,.
COc1ccc(CCC2(C)NC(=O)NC2=O)cc1 (stereo unspecified),0,-6,8.1*,-1,1,2
CC(C)C(=O)N1CCC1(C)C(=O)NS(=O)(=O)c1cccs1 (stereo unspecified),0,-7,0,-3,.,.
O=C(/C=C/c1ccccc1[N+](=O)[O-])OCC(=O)c1ccccc1,0,29,10*,0,8.0*,2
CSc1ccc(C(=O)C2CCCN(C(=O)c3nonc3C)C2)cc1 (stereo unspecified),0,13,-2,2,.,.
CC(NC(=O)c1ccc(Cl)cc1)c1nnc(SCc2ccc([N+](=O)[O-])cc2)n1C (stereo unspecified),0,17,-2,-3,.,.

# From PubChem
